{
  "source": "PubChem BioAssay AID2685",
  "about": "(National Center for Advancing Translational Sciences (NCATS), 2010)",
  "note": "Hit rate of the full screen: of about 320,000 compounds, about 2,100 (0.66%) were called active. Inconclusive results (about 53%) are left out. Calls come from the whole dose curve; as a rule, active = well fitted inhibition curve with a large enough effect in the signal ratio, with a control signal flat (not every such curve was filed as active); inconclusive = small, poorly fitted or top-dose-only effect, or effect the other way, or a change in a side signal; inactive = flat fitted curve, though single readings scatter; the % refers to the signal ratio. The full list was thinned out, with actives kept by preference. Potency is the fitted concentration of half-maximal effect.",
  "data": [
    {"assay": "qHTS Assay for Lipid Storage Modulators in Drosophila S3 Cells;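 for cell number change: cells counted by Cell Tracker Red CMTPX staining in the red channel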; for lipid storage change, negative = inhibition: % is set by controls: 0 for no effect and ±100 for the full control effect", "details": "BODIPY lipid droplet fluorescence, 18-24 h, cells fed with added oleic acid; cell number change: measured here: cell count max response; series mostly up to 46.1 µM; lipid storage change, negative = inhibition: at the top concentration", "outline": "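Drosophila S3 cells got compounds at several concentrations plus oleic acid (400 uM solution). Laser-scanning cytometry with 488 nm excitation read lipid droplets at 500-530 nm and cells at 575-640 nm. Percent activity was relative to 20 uM Triacsin C.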", "units": {"cell number change": "%"}, "values": [
      {"smiles": "Cc1cccc(-n2ncc3c2CCCC3NC(=O)CN2CCCC2=O)c1C", "note": "(centres undefined)", "lipid storage change, negative = inhibition": "6.5% (inactive)", "cell number change": -2.49},
      {"smiles": "Cc1cc(C(F)(F)F)nn1CC(=O)NCc1cccs1", "lipid storage change, negative = inhibition": "20.9% (inactive)", "cell number change": 3.66},
      {"smiles": "Cc1ccc2c(c1)C1CN(C)CCC1N2S(=O)(=O)c1cccc(F)c1", "note": "(centres undefined)", "Potency": "14.6 µM (active)", "cell number change": -8.15},
      {"smiles": "CCOc1ccccc1/C=N/n1nnnc1N", "outcome": "inactive", "cell number change": -5.74},
      {"smiles": "O=C(NCc1ccccc1)C1CCCN1C(=O)Nc1ccccc1[N+](=O)[O-]", "note": "(centres undefined)", "Potency": "0.731 µM (active)", "cell number change": 14.7},
      {"smiles": "CCN1C(=O)[C@H]2[C@@H](c3ccc(SC4CCCCC4)cc3)N[C@@](CC(C)C)(C(=O)OC)[C@H]2C1=O", "Potency": "8.2 µM (active)"},
      {"smiles": "Cc1ccc(-c2nnc(SCC#N)n2N)cc1", "lipid storage change, negative = inhibition": "10.1% (inactive)", "cell number change": 6.27},
      {"smiles": "Cc1ccc(NC(=O)C2(N(C(=O)Cn3nnnc3N)c3ccc(C)cc3)CCCCC2)cc1", "lipid storage change, negative = inhibition": "20% (inactive)", "cell number change": -7.84},
      {"smiles": "CC(C)(C)C(=O)Nc1ccc(C(=O)N/N=C/c2ccccc2OC(=O)c2ccc(Cl)cc2)cc1", "lipid storage change, negative = inhibition": "19.8% (inactive)", "cell number change": -1.11},
      {"smiles": "Cc1ccc(S(=O)(=O)CCN2CCN(c3ccccn3)CC2)cc1", "lipid storage change, negative = inhibition": "11.2% (inactive)", "cell number change": 3.2},
      {"smiles": "Cn1c(=O)c2sccc2n2c(CCCC(=O)N3CCCCC3)nnc12", "Potency": "10.3 µM (active)", "cell number change": -19.4},
      {"smiles": "COc1cccc(CNC(=O)c2ccc(C(=O)NCc3cccc(OC)c3)cc2)c1", "outcome": "inactive"},
      {"smiles": "CCNc1nc(NCC)n2c(SCC(=O)O)nnc2n1", "Potency": "29.1 µM (active)", "cell number change": -12},
      {"smiles": "Cc1ccc(C(=O)Nc2ncc([N+](=O)[O-])s2)cc1", "Potency": "23.1 µM (active)", "cell number change": -15.4},
      {"smiles": "N/C(Cc1ccc([N+](=O)[O-])cc1)=N\\OC(=O)c1ccc(Br)o1", "lipid storage change, negative = inhibition": "6.27% (inactive)", "cell number change": 10.2},
      {"smiles": "O=C(CSc1nncs1)Nc1ccc(Cl)cn1", "lipid storage change, negative = inhibition": "-2.98% (inactive)", "cell number change": -5.79},
      {"smiles": "CNC(=S)N(Cc1cc2ccc(OC)cc2[nH]c1=O)CC1CCCO1", "note": "(centres undefined)", "lipid storage change, negative = inhibition": "-12.6% (inactive)", "cell number change": -8.74},
      {"smiles": "Cc1ccc(SCc2cc(=O)n3[nH]c(C)nc3n2)cc1", "outcome": "inactive"},
      {"smiles": "COc1ccccc1N1CCN(C(c2cc3cc(C)ccc3[nH]c2=O)c2nnnn2C2CCCC2)CC1", "note": "(centres undefined)", "lipid storage change, negative = inhibition": "9.5% (inactive)", "cell number change": 10.4},
      {"smiles": "O=S(=O)(c1cccc2nsnc12)N1CCN(Cc2ccccc2)CC1", "Potency": "6.51 µM (active)", "cell number change": 1.32},
      {"smiles": "CC12CCC(=O)N1C(C(=O)NNC(=O)c1ccc(Cl)cc1)CS2", "note": "(centres undefined)", "lipid storage change, negative = inhibition": "-23.9% (inactive)", "cell number change": 25.5},
      {"smiles": "CCOC(=O)CSc1nc(=O)n2ccccc2n1", "outcome": "inactive", "cell number change": -9.97},
      {"smiles": "CC(=O)C(Sc1ccc2nnc(-c3ccncc3)n2n1)C(C)=O", "lipid storage change, negative = inhibition": "10.9% (inactive)", "cell number change": 11},
      {"smiles": "OCCN(CCO)c1nc(-c2ccccc2)nc2c1oc1ccccc12", "lipid storage change, negative = inhibition": "-0.413% (inactive)", "cell number change": -3.98},
      {"smiles": "Nc1c(C(=O)NC2CCCCC2)nsc1C(=O)OCC(=O)NC1CCCCC1", "lipid storage change, negative = inhibition": "22.9% (inactive)", "cell number change": -16.5},
      {"smiles": "COc1cc(OC)c(C(=O)OCC(=O)NCCC2=CCCCC2)cc1OC", "outcome": "inactive", "cell number change": -12.4},
      {"smiles": "CCOCCCNS(=O)(=O)c1cc2[nH]c3c(c2cc1C)C(=O)CC(C)(C)C3", "lipid storage change, negative = inhibition": "15.5% (inactive)", "cell number change": 16.9},
      {"smiles": "CCCCSc1nc2sc3c(c2c(=O)n1-c1ccc(C)cc1)CCN(C)C3", "lipid storage change, negative = inhibition": "-30% (inactive)", "cell number change": 14.8},
      {"smiles": "COc1ccc(C(C)=O)cc1CSc1nnc(SCc2cc(C(C)=O)ccc2OC)s1", "lipid storage change, negative = inhibition": "12.7% (inactive)", "cell number change": 7.73},
      {"smiles": "Cn1c(=O)c(=O)n(C)c2cc(S(=O)(=O)N3CCCCCC3)ccc21", "lipid storage change, negative = inhibition": "8.17% (inactive)", "cell number change": 11.2},
      {"smiles": "O=C(O)c1ccc(N/N=C/c2cn(Cc3ccc(F)cc3)c3ccccc23)cc1", "outcome": "inactive", "cell number change": 0.719},
      {"smiles": "COC(=O)CCN(c1ccccc1)S(=O)(=O)c1cc(-c2cc(C)no2)ccc1OC", "outcome": "inactive"},
      {"smiles": "COc1ccc(C(=O)N2CCN(Cc3cc(OC)ccc3OC)CC2)cc1", "outcome": "inactive", "cell number change": -3.67},
      {"smiles": "Cc1cccc(C(=O)Nc2c3c(nn2C(C)(C)C)CS(=O)(=O)C3)c1", "outcome": "inactive"},
      {"smiles": "COc1cccc(N(C(=O)CS(=O)CC(=O)Nc2ccc(F)cc2)C(C(=O)NC2CCCCC2)c2cccs2)c1", "note": "(centres undefined)", "lipid storage change, negative = inhibition": "-10.8% (inactive)", "cell number change": -4.8},
      {"smiles": "CCCCn1c(N)c(N(CC)C(=O)C2CCCC2)c(=O)[nH]c1=O", "lipid storage change, negative = inhibition": "1.39% (inactive)", "cell number change": 14.7},
      {"smiles": "COc1ccc(NC(=O)C2=CC(c3ccc(C)cc3)=NS(=O)(=O)N2C)cc1", "Potency": "5.17 µM (active)", "cell number change": 4.61},
      {"smiles": "CCCCSc1nc(O)c(C2OC(=O)c3c2ccc(OC)c3OC)c(=O)n1-c1ccccc1", "note": "(centres undefined)", "lipid storage change, negative = inhibition": "4.27% (inactive)", "cell number change": 0.549},
      {"smiles": "COc1cc(-c2nc(CCNC(=O)c3ccco3)cs2)cc(OC)c1OC", "Potency": "18.4 µM (active)", "cell number change": -3.07},
      {"smiles": "CCOc1cc2[nH]c(=O)n(CCc3ccc(OC)c(OC)c3)c(=O)c2cc1OCC", "lipid storage change, negative = inhibition": "10.7% (inactive)", "cell number change": 0.389},
      {"smiles": "O=C(Cn1cc[n+](CC(=O)c2ccc(Cl)cc2Cl)c1)c1ccc(Cl)cc1Cl", "lipid storage change, negative = inhibition": "16.6% (inactive)", "cell number change": -3.27},
      {"smiles": "CCN(CC)S(=O)(=O)c1ccc(OCC(=O)NC(=O)c2ccccc2OC)c([N+](=O)[O-])c1", "lipid storage change, negative = inhibition": "-8.1% (inactive)", "cell number change": 2.39},
      {"smiles": "CN(C)C(=O)c1cc(C(=O)c2ccccc2Br)c[nH]1", "lipid storage change, negative = inhibition": "7.47% (inactive)", "cell number change": 10.8},
      {"smiles": "O=C(NC1CCCN(CCc2ccccc2)C1)C1CCCC1", "note": "(centres undefined)", "lipid storage change, negative = inhibition": "-3.29% (inactive)", "cell number change": 8.14},
      {"smiles": "Cc1cc(C)cc(C(=O)N2CCN=C2SCc2ccc([N+](=O)[O-])cc2)c1", "Potency": "16.4 µM (active)", "cell number change": 28.4},
      {"smiles": "CNC(=O)c1ccc(NC(=O)CC23CC4CC(CC(C4)C2)C3)cc1", "outcome": "inactive", "cell number change": 12.8},
      {"smiles": "COc1ccc(NC(=O)c2ccc(C)cc2)c[n+]1[O-]", "lipid storage change, negative = inhibition": "1.42% (inactive)", "cell number change": 9.2}
    ]}
  ]
}
